Inconclusive results are not listed. A call without a number means that no potency is given here. Activity calls are given as the source filed them. Calls come from the whole dose curve; as a rule, active = well fitted inhibition curve with a large enough effect in the polarisation, with a control signal flat (not every such curve was filed as active); inconclusive = small, poorly fitted or top-dose-only effect, or effect the other way, or a change in a side signal; inactive = no such curve, though single readings can be large or run the other way; the % refers to the polarisation.
Assay: Confirmation of Inhibitors Targeting the Menin-MLL Interaction in MLL Related Leukemias: Competition With Texas Red Labeled MLL-derived Mutant Peptide
Method in brief: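 FP competition using menin at 200 nM with Texas Red-labeled mutant MLL peptide (50 nM) plus fluorescein MLL-w.t. peptide (25 nM) in 50 mM Tris-HCl pH 7.5, 50 mM NaCl, 1 mM DTT, 0.05% BSA; compound added, 1 hr ambient; polarization read per label.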
Potency is the fitted concentration of half-maximal effect.

## COc1ccc(OCCCn2ccnc2)cc1
  Potency: inactive

## CC(NC(=O)c1cnc2ccccc2n1)c1ccccc1 (stereo not given)
  Potency: inactive

## C/C(=N\NC(=O)c1nnn(-c2nonc2N)c1C)c1ccc(-c2ccccc2)cc1
  Potency: inactive

## CC(c1ccncn1)N(C)Cc1nc(-c2ccc(C(F)(F)F)cc2)no1 (stereo not given)
  Potency: inactive

## COCC(=O)Nc1cccc2ccccc12
  Potency: inactive

## CN(C)CCc1c[nH]c2ccc(CC3COC(=O)N3)cc12 (stereo not given)
  Potency: inactive

## NS(=O)(=O)c1ccc(NC(=O)c2ccc(S(=O)(=O)N3CCc4ccccc43)cc2)cc1
  Potency: 20 µM (active)

## CCc1ccc(CNC(=O)CCS(=O)(=O)Cc2ccccc2F)cc1
  Potency: inactive

## COc1ccc(-c2cc(=O)c3c(O)cc(O)c(-c4cc(-c5cc(=O)c6c(O)cc(O)cc6o5)ccc4OC)c3o2)cc1
  Potency: inactive

## O=C(O)CCC(=O)Nc1ccc(SSc2ccc(NC(=O)CCC(=O)O)cc2)cc1
  Potency: inactive

## Cc1sc2ncnc(NC3CCN(Cc4ccccc4)CC3)c2c1C
  Potency: 28.2 µM (active)

## NC(=NCCCCCCN=C(N)/N=C(\N)Nc1ccc(Cl)cc1)/N=C(\N)Nc1ccc(Cl)cc1
  Potency: 70.8 µM (active)

## CCOc1cc(C(c2c(C)[nH][nH]c2=O)c2c(C)[nH][nH]c2=O)cc(Br)c1OC
  Potency: inactive

## COc1ccccc1/C=N/n1c(N)c(S(=O)(=O)c2cccs2)c2nc3ccccc3nc21
  Potency: inactive

## CCc1cc2c(N3CCN(c4nnc(CC)s4)CC3)ncnc2s1
  Potency: 11.2 µM (active)

From PubChem BioAssay AID2782 (National Center for Advancing Translational Sciences (NCATS), 2010)
